The source of these data is PubChem BioAssay (EPA / NIEHS).

Where “and” joins values, the source holds several entries; their conditions need not be identical. Equal entries are not always repeated. Results filed as inconclusive are left out. The source holds several records for some structures; these can differ, active in one and inactive in another. Calls of active or inactive are those of the source. The calls were made as follows: active = hit-call score of the fitted dose curve at least 0.9, where 1 is the maximum; inconclusive = response in the unintended direction; inactive = score below 0.9.

Cellular tumor antigen p53 (Homo sapiens), sequence (P04637 whole entry, looked up, the tested form may be a part): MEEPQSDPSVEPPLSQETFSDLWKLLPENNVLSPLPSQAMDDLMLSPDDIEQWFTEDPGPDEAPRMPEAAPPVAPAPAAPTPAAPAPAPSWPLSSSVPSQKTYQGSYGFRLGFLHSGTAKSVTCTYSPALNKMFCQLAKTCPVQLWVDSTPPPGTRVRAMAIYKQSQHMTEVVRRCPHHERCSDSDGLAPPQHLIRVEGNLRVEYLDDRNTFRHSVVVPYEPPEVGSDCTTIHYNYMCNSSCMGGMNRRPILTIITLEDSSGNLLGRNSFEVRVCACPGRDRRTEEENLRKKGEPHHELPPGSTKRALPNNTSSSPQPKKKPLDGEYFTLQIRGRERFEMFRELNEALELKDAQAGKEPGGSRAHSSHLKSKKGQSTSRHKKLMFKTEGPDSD

This experiment concerns the target Cellular tumor antigen p53 (Homo sapiens) (UniProt P04637). Kind of experiment: TOX21_p53_BLA_p3_ratio: Tox21 HCT-116 p53 Agonism Beta-lactamase Assay, Ratio, Phase 3 (AID 2283596). From the text:
TOX21_p53_BLA_p3 is a cell-based, single-readout assay that uses HCT116, a human intestinal cell line, […] in a 1536-well plate.TOX21_p53_BLA_p3_ratio is an assay readout measuring reporter gene via receptor activity and designed using inducible reporter (beta lactamase induction) detected with GAL4 b-lactamase reporter gene. The signal is derived from the ratio of cleaved (ch2) to uncleaved (ch1) reporter gene substrate used as the measure of target activity.Data from the assay component TOX21_p53_BLA_p3_ratio was analyzed into 1 assay endpoint. This assay endpoint, TOX21_p53_BLA_p3_ratio, was analyzed in the positive analysis fitting direction relative to DMSO as the negative control and baseline of activity. Using a type of inducible reporter, gain-of-signal activity can be used to understand changes in the reporter gene as they relate to the gene TP53. Furthermore, this assay endpoint can be referred to as a primary readout, because this assay has produced multiple assay endpoints where this ratio serves a reporter gene function to understand target activity. To generalize the intended target to other relatable targets, this assay endpoint is annotated to the DNA binding intended target family, where the subfamily is tumor suppressor.
Thawing Method: Place 14 mL of pre-warmed thaw medium into a 15 mL of conical tub. Remove the vial of cells to be thawed from liquid nitrogen and thaw rapidly by placing at 37C in a water bath with gentle agitation for 1-2 minutes. Decontaminate the vial by wiping with 70% ethanol before opening in a biological safety cabinet. Transfer the vial contents drop-wise into 14 mL of thaw medium in a sterile 15-mL conical tub. Centrifuge cells at 900 rpm for 4 minutes and resuspend in thaw medium. Transfer contents to the T75 tissue culture flask containing Thaw Medium and place flask in a humidified 37C/5% CO2 incubator. Switch to growth medium at first passage.Propagation Method: Aspirate medium, rinse once in DPBS, add 0.25% Trypsin/EDTA and swirl to coat the cell evenly. Add an equal volume of Growth Medium to inactivate Trypsin after 2-3 minutes incubation at 37C. Centrifuge cells at 900 rpm for 4 minutes and resuspend in growth medium. Cell should be passage or fed at least twice a week.Assay Protocol: Harvest cells from culture in growth medium and resuspend in assay medium. 2.2 Dispense 4000 cells/5 uL/well into 1536-well black/clear bottom plates using a Multidrop dispenser. After the cells were incubated at 37C for 5 hours, 23 nL of compounds dissolved in DMSO were transferred to the assay plate by a PinTool resulting in a 217-fold dilution. Incubate the plates for 16 hours at 37C, 5% CO2. Add 1 uL of 6X LiveBLAzer FRET B/G (CCF4-AM) Substrate Mixture to each well using a BioRAPTR dispenser and incubate the plates at room temperature for 2 hours. Measure fluorescence intensity at 460 and 530 nm emission and 405 nm excitation by an Envision detector. Data is expressed as the ratio of 460nm/530nm emissions. Add 4 uL of Cell-titer Glo to each well using BioRAPTR and incubate the plates at room temperature for 2 hours. Measure fluorescence intensity by a VewLux plate reader.
As for `C=CCc1ccc2c(c1)OCO2`, the outcome was inactive.
For the compound `COP(=S)(OC)SCN1C(=O)c2ccccc2C1=O`, the outcome was inactive.
As to `CN(C)c1ccc(C(=O)c2ccc(N(C)C)cc2)cc1`, the AC50 is 826 nM (active) and 1.65 µM (active).
With `CN(C)[C@@H]1C(=O)C(C(N)=O)=C(O)[C@@]2(O)C(=O)C3=C(O)c4c(O)cccc4[C@@](C)(O)[C@H]3C[C@@H]12`, the outcome was inactive.
With `c1ccc(N=Nc2ccccc2)cc1`, the result was inactive.
In the case of `O=C1CCCO1`, the outcome was inactive.
As to `Clc1ccc(C(c2ccc(Cl)cc2)C(Cl)Cl)cc1`, the AC50 is 48.4 µM (active) and the result was inactive.
On to `CN(C)C(=O)Nc1ccc(Cl)cc1`, for which the outcome was inactive.
The same measure, in the same setting: as for `CCC12COCN1COC2`, the entry is “inactive”; as for `CCC(C)c1ccc(O)cc1` (stereo not given), “inactive”; as for `[As]#[In]`, “inactive”.
Regarding `CCCCOC(=O)c1ccccc1C(=O)OCc1ccccc1`, the outcome was inactive.
The same measure, in the same setting: as for `Cc1ccc(N=C=O)cc1N=C=O`, the entry is “inactive”.
On the same count and under the same terms, as for `Nc1ccc(Cl)cc1N`, the entry is “inactive”; as for `CC(C)(C)OOC(=O)c1ccccc1`, “inactive”; as for `N#CC(Br)(Br)C(N)=O`, “inactive”.
Turning to `COC(=O)Nc1nc2ccccc2[nH]1`, the AC50 was 12.9 µM (active) and 8.81 µM (active).
With `Oc1ccccc1Cl`, the outcome was inactive.
For `Nc1cc(Cl)cc(C(=O)O)c1Cl`, the result was inactive.
Still for that read-out and setting: as for `Cc1cccc(N)c1N`, the entry is “inactive”.
Take `Nc1ccc(Cc2ccc(N)cc2)cc1`: the outcome was inactive.
For the compound `CS(=O)(=O)NC(=O)c1cc(Oc2ccc(C(F)(F)F)cc2Cl)ccc1[N+](=O)[O-]`, the outcome was inactive.
With `CCOc1cccc(C2(N3CCN(c4ccccc4)CC3)CCC(C)CC2)c1` (stereo not given), the outcome was inactive.
Regarding `Cc1ccc(N)c(N)c1`, the outcome was inactive.
On the same count and under the same terms, as for `c1ccc(NNc2ccccc2)cc1`, the entry is “inactive”; as for `C[N+](C)(C)CC1CO1` (stereo not given), “inactive”; as for `Cc1ccc(N)cc1`, “inactive”.
As to `O=Cc1ccco1`, the outcome was inactive.
Consider `CCCCCCCCn1sccc1=O`, for which the result was inactive and the AC50 was 55.1 µM (active).
Regarding `Oc1ccc2ccc3cccc4ccc1c2c34`, the result was inactive.
For `Nc1ccc(Oc2ccc(N)cc2)cc1`, the outcome was inactive.
Turning to `ClCCOCCCl`, the result was inactive.
The same measure, in the same setting: the result for `CCCCCCCCCCCCCN1CC(C)OC(C)C1` (stereo not given) reads “inactive”.
Same read-out and setting: the result for `Cc1cc(N=Nc2ccccc2C)ccc1N` reads “inactive”.
With `CCCSC(=O)N(CCC)CCC`, the outcome was inactive.
As for `COc1cc(C=O)cc2c1[C@H](COC(N)=O)[C@]1(OC(C)=O)ON2C[C@H]2[C@@H]1N2C(C)=O`, the AC50 is 0.56 µM (active).
In the case of `Clc1ccc(C(c2ccc(Cl)cc2)C(Cl)(Cl)Cl)cc1`, the outcome was inactive.
Turning to `O=[N+]([O-])c1ccc(Oc2ccc(Cl)cc2Cl)cc1`, the result was inactive.

One may read the AC50 as the concentration at which the activity in the assay is half-maximal.
